PubChem BioAssay (NCATS)
A number with no mark means an inactive call. Records with an inconclusive call do not appear. The source made the active and inactive calls. Unless noted, the call rests on the fitted dose curve; in most records, active means well fitted curve in the direction sought with a large enough effect; inconclusive means small, poorly fitted or top-dose-only effect, or another doubt; inactive means no such curve, though single readings can be large; an effect the other way counts as inactive or inconclusive.

Assays:
[1] = biological target: Lysosomal acid glucosylceramidase (Homo sapiens) (UniProt P04062); experiment: Glucocerebrosidase-p2 (AID 348; in the data active means potency below about 10 µM; further: potency means the concentration at half of the fitted maximal effect); settings: purified GBA, blue fluorogenic substrate, 40 min
Chain of Lysosomal acid glucosylceramidase (Homo sapiens) (P04062 whole entry, looked up): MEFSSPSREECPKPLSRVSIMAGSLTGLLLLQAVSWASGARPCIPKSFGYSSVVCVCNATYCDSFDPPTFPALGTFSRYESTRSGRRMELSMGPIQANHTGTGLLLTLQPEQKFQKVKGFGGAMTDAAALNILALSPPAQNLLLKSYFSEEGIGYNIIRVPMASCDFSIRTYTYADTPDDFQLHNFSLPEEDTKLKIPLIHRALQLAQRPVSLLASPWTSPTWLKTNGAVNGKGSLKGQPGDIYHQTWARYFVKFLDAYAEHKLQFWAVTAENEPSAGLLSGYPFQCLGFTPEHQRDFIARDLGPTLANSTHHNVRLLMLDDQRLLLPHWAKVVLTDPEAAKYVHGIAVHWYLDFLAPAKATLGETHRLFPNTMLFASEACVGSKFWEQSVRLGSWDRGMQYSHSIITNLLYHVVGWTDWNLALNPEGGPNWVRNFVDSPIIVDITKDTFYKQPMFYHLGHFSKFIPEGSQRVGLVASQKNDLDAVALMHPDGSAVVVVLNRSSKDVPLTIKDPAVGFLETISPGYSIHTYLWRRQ
How it was run: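 Compounds titrated from 0.6 nM upwards against 0.2 nM enzyme in pH 5.9 citric acid/KH2PO4, taurocholate, tween-20; blue fluorogenic substrate 80 uM, 40 min room temperature, stopped and read Ex 365/Em 440 for AC50.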

[2] = Stat Signaling Pathway (AID 446; active means well fitted curve in either direction with a large enough effect, not every such curve was filed as active;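 further: ME-180 cervical cancer cells given 40 pM IL-6 alongside compound; SIE-controlled beta-lactamase reporter measured as 460/530 nm FRET emission ratio; on the % scale 0 is the no-effect control and ±100 the full control effect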); settings: ME-180 SIE beta-lactamase reporter, IL-6 stimulated, 5 h; at 7.69 µM (top of the series) unless noted
How it was run: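 Screening format detects activators and inhibitors alike: ME-180 SIE-bla cells stimulated at 40 pM IL-6 for 5 hrs with compound, then dual-emission beta-lactamase read at 405 nm excitation.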

[3] = biological target: Glucocorticoid receptor (Homo sapiens) (UniProt P04150); experiment: GR-GFP Redistribution (AID 450;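 active means compounds whose dose series gives a full or clear partial fitted curve of increased nuclear translocation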; further: potency means the concentration at half of the fitted maximal effect); settings: U2OS GR-GFP nuclear translocation, laser cytometry, 2 h
Chain of Glucocorticoid receptor (Homo sapiens) (P04150 whole entry, looked up, the tested form may be a part): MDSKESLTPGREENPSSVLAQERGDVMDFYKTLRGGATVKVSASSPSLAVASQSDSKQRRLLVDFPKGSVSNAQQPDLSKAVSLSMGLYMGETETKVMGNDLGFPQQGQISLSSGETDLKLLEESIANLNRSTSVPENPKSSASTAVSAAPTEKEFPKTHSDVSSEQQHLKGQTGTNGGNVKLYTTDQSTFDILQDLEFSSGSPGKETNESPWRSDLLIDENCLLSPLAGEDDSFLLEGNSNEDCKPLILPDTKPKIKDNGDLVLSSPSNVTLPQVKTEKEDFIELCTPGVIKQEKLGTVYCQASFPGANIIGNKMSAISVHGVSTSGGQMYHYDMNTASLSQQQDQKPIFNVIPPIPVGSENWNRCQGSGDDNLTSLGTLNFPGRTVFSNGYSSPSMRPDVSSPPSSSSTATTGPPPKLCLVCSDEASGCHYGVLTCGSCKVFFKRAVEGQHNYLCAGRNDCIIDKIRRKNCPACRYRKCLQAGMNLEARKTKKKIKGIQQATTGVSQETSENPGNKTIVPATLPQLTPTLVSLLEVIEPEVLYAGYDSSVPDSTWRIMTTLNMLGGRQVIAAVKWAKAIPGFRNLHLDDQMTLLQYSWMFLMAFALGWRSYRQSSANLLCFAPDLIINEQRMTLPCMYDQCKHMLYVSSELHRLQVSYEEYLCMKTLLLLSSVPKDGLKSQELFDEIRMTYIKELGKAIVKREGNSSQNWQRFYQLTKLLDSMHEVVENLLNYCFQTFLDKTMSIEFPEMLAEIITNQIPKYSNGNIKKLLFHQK

[4] = biological target: Glucocorticoid receptor (Homo sapiens) (UniProt P04150); experiment: GR-EFC Redistribution (AID 451; calls by dose curve; further: potency means the concentration at half of the fitted maximal effect); settings: CHO-K1 GR-EFC translocation, beta-gal luminescence, 2 h
How it was run: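 CHO-K1 cells expressing nuclear EA and GR-ED fragments of b-gal; compounds titrated up to 46 uM final, 2 h at 37 C. GR nuclear translocation read as complemented b-gal luminescence after 1 h RT detection.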

[5] = biological target: Mitogen-activated protein kinase 10 (Mus musculus) (UniProt Q61831); experiment: JNK3 AlphaScreen Assay (AID 530; active means well fitted curve in either direction with a large enough effect, not every such curve was filed as active;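 further: kinase came from lysate of stimulated human HepG2 cells; signal reports phosphorylation of biotinylated GST-cJun 1-79 at Ser73 with 10 µM ATP; on the % scale 0 is the no-effect control and ±100 the full control effect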); settings: JNK3 lysate, c-Jun phosphorylation; series mostly up to 57.1 µM
How it was run: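 Pre-activated (IL-1β/TNFα) JNK3 in HepG2 lysates phosphorylates biotin-GST-cJun(1-79), 10 uM ATP; anti-phospho-cJun(Ser73) AlphaScreen read at room temperature, pH 7.6 Tris buffer. Compounds pre-incubated 15 min as titrations.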

[6] = biological target: 3',5'-cyclic-AMP phosphodiesterase 4B (Homo sapiens) (UniProt Q07343); experiment: qHTS Assay for Inhibitors of PDE-IV (AID 607; active means well fitted activation curve with a large enough effect in the main read-out, with a control signal flat, not every such curve was filed as active; further: potency means the concentration at half of the fitted maximal effect); settings: HEK293 ACTOne CNG channel cells, membrane potential fluorescence; series mostly up to 22.9 µM
Chain of 3',5'-cyclic-AMP phosphodiesterase 4B (Homo sapiens) (Q07343 whole entry, looked up): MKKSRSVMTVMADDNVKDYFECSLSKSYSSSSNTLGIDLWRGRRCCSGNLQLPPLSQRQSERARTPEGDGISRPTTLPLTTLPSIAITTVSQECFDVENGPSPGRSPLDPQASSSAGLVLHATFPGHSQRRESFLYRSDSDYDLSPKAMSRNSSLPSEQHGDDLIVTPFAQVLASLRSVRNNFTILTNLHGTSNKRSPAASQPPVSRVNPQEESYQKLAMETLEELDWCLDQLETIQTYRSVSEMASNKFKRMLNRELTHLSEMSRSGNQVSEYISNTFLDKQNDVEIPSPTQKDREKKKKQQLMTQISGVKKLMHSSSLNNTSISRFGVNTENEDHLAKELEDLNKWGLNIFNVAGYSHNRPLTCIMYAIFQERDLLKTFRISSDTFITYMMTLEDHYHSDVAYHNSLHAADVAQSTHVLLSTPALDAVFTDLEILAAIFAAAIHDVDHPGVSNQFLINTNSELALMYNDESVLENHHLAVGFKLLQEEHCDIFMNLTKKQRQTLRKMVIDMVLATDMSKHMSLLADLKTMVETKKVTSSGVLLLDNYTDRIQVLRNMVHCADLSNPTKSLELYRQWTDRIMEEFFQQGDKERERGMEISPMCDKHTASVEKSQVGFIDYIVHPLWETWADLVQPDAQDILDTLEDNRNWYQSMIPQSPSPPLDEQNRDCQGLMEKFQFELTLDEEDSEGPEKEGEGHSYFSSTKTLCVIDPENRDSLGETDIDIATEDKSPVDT
How it was run: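 The readout is membrane depolarisation from a cAMP-sensing CNG channel, detected with a potential dye at ex 535/em 590. Cells were HEK293-derived (endogenous PDE-IV) at 1000 cells/well, titrated up to 22.9 uM final.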

[7] = biological target: Dual specificity protein kinase CLK4 (Homo sapiens) (UniProt Q9HAZ1); experiment: qHTS Assay for Inhibitors of CDC-like Kinase 4 (Kinase-Glo Assay) (AID 1770); settings: recombinant Clk4, Kinase-Glo ATP depletion luminescence; series mostly up to 66.7 µM; further: nearly all actives have a fitted effect of over 65% in size; further: potency means the concentration at half of the fitted maximal effect
Chain of Dual specificity protein kinase CLK4 (Homo sapiens) (Q9HAZ1 whole entry, looked up): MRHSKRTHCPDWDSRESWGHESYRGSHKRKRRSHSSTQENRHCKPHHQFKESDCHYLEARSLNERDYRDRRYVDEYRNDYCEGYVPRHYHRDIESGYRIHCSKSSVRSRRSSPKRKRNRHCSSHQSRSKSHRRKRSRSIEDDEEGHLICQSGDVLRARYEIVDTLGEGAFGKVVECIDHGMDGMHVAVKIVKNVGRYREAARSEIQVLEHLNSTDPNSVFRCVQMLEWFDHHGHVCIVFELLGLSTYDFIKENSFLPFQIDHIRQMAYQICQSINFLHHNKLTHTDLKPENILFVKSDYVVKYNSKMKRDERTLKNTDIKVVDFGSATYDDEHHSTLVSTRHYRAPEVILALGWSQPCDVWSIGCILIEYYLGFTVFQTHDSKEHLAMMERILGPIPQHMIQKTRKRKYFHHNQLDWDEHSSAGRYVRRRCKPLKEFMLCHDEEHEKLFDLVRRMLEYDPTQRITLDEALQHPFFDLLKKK
How it was run: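 Recombinant human Clk4 (25 nM) phosphorylated RS repeat peptide (100 uM) with 1 uM ATP in Tris pH 7.5/MgCl2/EGTA/DTT/Triton buffer for 4.5 h at room temperature. Residual ATP was quantified by Kinase-Glo luciferase luminescence.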

[8] = biological target: Dual specificity protein kinase CLK4 (Homo sapiens) (UniProt Q9HAZ1); experiment: qHTS Assay for Inhibitors of CDC-like Kinase 4 (ADP-Glo Assay) (AID 1771); settings: recombinant CLK4, ADP-Glo luminescence; series mostly up to 80 µM; further: nearly all actives have a fitted effect of over 70% in size; further: potency means the concentration at half of the fitted maximal effect
How it was run: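 25 nM Clk4 with 100 uM RS repeat peptide and 1 uM ATP (final) in buffer with 2 mM MgCl2, 0.5 mM EGTA, 2.5 mM DTT, 0.01% Triton X-100; 1 h at room temperature; ADP-Glo luminescence for ADP formed.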

[9] = biological target: Ubiquitin carboxyl-terminal hydrolase 1 (Homo sapiens) (UniProt O94782); experiment: Inhibitors of USP1/UAF1: Pilot qHTS (AID 504865); settings: purified USP1/UAF1, Ub-rhodamine cleavage fluorescence; series mostly up to 54.9 µM;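 further: rhodamine fluorescence freed from ubiquitin-rhodamine substrate followed over time; top concentration of the series differs between compounds; on the % scale 0 is the no-effect control and ±100 the full control effect; nearly all actives have a fitted effect of over 35% in size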
Chain of Ubiquitin carboxyl-terminal hydrolase 1 (Homo sapiens) (O94782 whole entry, looked up): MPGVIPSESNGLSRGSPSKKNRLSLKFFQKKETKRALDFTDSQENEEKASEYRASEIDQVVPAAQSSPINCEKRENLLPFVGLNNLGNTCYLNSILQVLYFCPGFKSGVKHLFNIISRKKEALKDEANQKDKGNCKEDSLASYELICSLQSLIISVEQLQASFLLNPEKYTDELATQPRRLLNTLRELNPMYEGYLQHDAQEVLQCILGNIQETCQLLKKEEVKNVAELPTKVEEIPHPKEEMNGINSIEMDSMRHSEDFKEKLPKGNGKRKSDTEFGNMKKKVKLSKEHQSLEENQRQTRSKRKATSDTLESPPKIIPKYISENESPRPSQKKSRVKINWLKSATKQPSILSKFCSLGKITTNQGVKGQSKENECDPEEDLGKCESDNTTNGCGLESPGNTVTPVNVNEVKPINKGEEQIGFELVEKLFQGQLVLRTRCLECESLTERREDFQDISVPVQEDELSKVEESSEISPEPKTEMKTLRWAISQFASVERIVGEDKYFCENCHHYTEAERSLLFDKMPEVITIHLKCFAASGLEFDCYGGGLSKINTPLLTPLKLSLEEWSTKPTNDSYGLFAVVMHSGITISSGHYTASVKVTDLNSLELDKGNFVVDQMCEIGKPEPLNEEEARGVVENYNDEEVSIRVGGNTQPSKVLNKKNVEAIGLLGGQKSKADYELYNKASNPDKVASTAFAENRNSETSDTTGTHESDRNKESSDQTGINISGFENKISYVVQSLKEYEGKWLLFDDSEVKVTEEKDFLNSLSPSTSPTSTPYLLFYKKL
How it was run: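 USP1/UAF1 complex (1nM) preincubated with compound 15 min at room temperature, then Ub-Rho substrate (150nM final) added. Fluorescence read kinetically at 480/540 nm, 6 reads every 60 seconds. Buffer: 50mM HEPES pH 7.8, 0.5mM EDTA, 0.1 mg/ml BSA, 1mM TCEP, 0.01% Tween-20.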

[10] = Primary qHTS for small molecule stabilizers of the endoplasmic reticulum resident proteome: Secreted ER Calcium Modulated Protein (SERCaMP) assay (AID 1508630); settings: SH-SY5Y GLuc-SERCaMP (Gaussia luciferase released on ER calcium loss) secretion, thapsigargin, luminescence; series mostly up to 38.4 µM; further: on the % scale 0 is the no-effect control and ±100 the full control effect
How it was run: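 GLuc-SERCaMP-expressing SH-SY5Y cells, pretreated 16 h with compound, are challenged with thapsigargin to empty ER calcium stores; after 4 h, coelenterazine is added directly to the medium and luminescence is imaged.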

[11] = AP1 Signaling Pathway (AID 357; active means well fitted curve in either direction with a large enough effect, not every such curve was filed as active;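 further: ME-180 reporter cells stimulated with EGF at its EC50 level; on the % scale 0 is the no-effect control and ±100 the full control effect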); settings: ME-180 AP-1-bla reporter, EGF-induced, beta-lactamase ratio, 5 h; at 7.69 µM (top of the series) unless noted
How it was run: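 A ratiometric CCF4 readout (405 nm excitation; 460 and 530 nm emission) quantified AP-1-driven beta-lactamase in ME-180 cells after 5 h with compound and EC50 EGF; AC50 values were derived for activators and inhibitors.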

[12] = biological target: Cytochrome P450 1A2 (Homo sapiens) (UniProt P05177); experiment: p450-cyp1a2 (AID 410; calls by dose curve; further: potency means the concentration at half of the fitted maximal effect); settings: recombinant CYP1A2, luciferin-ME demethylation, luminescence; series mostly up to 57 µM
Chain of Cytochrome P450 1A2 (Homo sapiens) (P05177 whole entry, looked up): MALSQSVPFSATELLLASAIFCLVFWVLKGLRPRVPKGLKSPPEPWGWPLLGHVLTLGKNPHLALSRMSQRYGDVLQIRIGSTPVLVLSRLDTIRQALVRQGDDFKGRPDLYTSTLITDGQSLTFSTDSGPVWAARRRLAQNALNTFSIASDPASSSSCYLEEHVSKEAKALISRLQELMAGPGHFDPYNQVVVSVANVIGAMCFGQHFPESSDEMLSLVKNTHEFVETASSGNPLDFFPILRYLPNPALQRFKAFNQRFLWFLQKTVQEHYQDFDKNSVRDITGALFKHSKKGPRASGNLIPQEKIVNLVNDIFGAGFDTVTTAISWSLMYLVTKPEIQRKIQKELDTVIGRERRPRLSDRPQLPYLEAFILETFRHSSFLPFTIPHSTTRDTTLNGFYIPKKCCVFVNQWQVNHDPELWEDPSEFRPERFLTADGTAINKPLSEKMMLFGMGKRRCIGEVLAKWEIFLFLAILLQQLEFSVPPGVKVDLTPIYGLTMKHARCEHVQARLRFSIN
How it was run: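 20nM CYP1A2 with 100uM Luciferin-ME (at Km) in 100mM KPO4; compound preincubated 10 min, NADPH regeneration added, 60 min at room temperature. Luciferin quantified by luminescence after detection reagent; normalized to 57 uM furafylline.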

[13] = NFAT Signaling Pathway (AID 444; active means well fitted curve in either direction with a large enough effect, not every such curve was filed as active); settings: Jurkat NFAT-bla M1, carbachol, beta-lactamase ratio, 5 h; at 7.69 µM (top of the series) unless noted
How it was run: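 Jurkat cells with NFAT-driven β-lactamase reporter and co-expressed M1 receptor, stimulated with carbachol (final 1 uM, ~EC50), compound titration, 5 h at 37 °C. CCF4 loaded 1 h at RT; 460/530 nm ratio gave %activity and AC50.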

[14] = biological target: Cytochrome P450 2C9 (Homo sapiens) (UniProt P11712); experiment: qHTS Assay for Inhibitors and Substrates of Cytochrome P450 2C9 (AID 883); settings: recombinant CYP2C9, luciferin-H luminescence, 60 min; series mostly up to 57.1 µM; further: on the % scale 0 is the no-effect control and ±100 the full control effect; nearly all actives have a fitted effect of over 60% in size
How it was run: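 Signal: luciferase luminescence reporting luciferin produced by CYP2C9. Conditions: 10nM enzyme, Luciferin-H 100uM at KM, 25mM KPO4, 37C, 60 min NADPH-driven reaction. Reference: 57uM sulphaphenazole as 100% inhibition.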

[15] = biological target: Cytochrome P450 3A4 (Homo sapiens) (UniProt P08684); experiment: qHTS Assay for Inhibitors and Substrates of Cytochrome P450 3A4 (AID 884); settings: recombinant CYP3A4, Luciferin-PPXE luminescence; series mostly up to 57.1 µM; further: nearly all actives have a fitted effect of over 50% in size; further: potency means the concentration at half of the fitted maximal effect
Chain of Cytochrome P450 3A4 (Homo sapiens) (P08684 whole entry, looked up): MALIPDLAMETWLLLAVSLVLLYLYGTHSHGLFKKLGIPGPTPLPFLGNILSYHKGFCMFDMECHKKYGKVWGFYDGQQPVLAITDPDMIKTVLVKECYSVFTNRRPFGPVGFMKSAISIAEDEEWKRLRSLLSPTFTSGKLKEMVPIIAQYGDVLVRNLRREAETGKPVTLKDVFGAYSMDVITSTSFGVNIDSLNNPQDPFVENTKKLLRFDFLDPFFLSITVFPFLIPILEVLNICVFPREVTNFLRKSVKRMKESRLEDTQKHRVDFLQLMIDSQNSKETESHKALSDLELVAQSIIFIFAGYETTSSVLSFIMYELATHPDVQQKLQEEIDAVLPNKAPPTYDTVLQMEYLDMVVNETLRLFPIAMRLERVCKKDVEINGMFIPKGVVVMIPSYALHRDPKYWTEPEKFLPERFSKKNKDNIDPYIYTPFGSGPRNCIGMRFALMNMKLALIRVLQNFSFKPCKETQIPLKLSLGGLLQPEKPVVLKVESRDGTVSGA
How it was run: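 20 nM human CYP3A4 with 25 uM Luciferin-PPXE (at KM) in 200 mM KPO4, preincubated 10 min with compound; NADPH regeneration started a 60 min RT reaction. Luciferin detected by luminescence, normalized to 57 uM ketoconazole as full inhibition.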

[16] = biological target: Cytochrome P450 3A4 (Homo sapiens) (UniProt P08684); experiment: qHTS Assay for Activators of Cytochrome P450 3A4 (AID 885); settings: recombinant CYP3A4, Luciferin-PPXE luminescence, 60 min; series mostly up to 57.1 µM; further: nearly all actives have a fitted effect of over 65% in size; further: potency means the concentration at half of the fitted maximal effect
How it was run: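 Steps: enzyme/substrate mix dispensed; compound added, 10 min RT; NADPH regeneration solution added, 60 min RT; luciferin detection buffer stops reaction; 20 min later luminescence measured.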

[17] = qHTS Assay for Identification of Small Molecule Agonists for Hypoxia Response Element Signaling Pathway (AID 914; active means well fitted activation curve with a large enough effect in the signal ratio, with a control signal flat, not every such curve was filed as active; the % refers to the signal ratio; further: % of control where 0% means no effect); settings: ME-180 (cervical carcinoma) HRE-bla reporter, beta-lactamase ratio, CoCl2, 17 h; activation: stronger effect = higher value
How it was run: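 AC50 values come from titration-series %Activity, taken as the 460/530nm ratio of CCF4 fluorescence (excitation 405nm). CellSensor HRE-bla ME-180 cells were treated 17 hours at 37 C with compound plus an EC50 level of CoCl2.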

[18] = biological target: Dual specificity protein kinase CLK4 (Homo sapiens) (UniProt Q9HAZ1); experiment: qHTS Assay for Inhibitors of CDC-like Kinase 4 (ADP-FP Assay) (AID 1795); settings: Transcreener ADP fluorescence polarization; series mostly up to 50 µM; further: on the % scale 0 is the no-effect control and ±100 the full control effect; nearly all actives have a fitted effect of over 60% in size
How it was run: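 Recombinant human Clk4 (6.25 nM) phosphorylated RS repeat peptide (100 uM) with 1 uM ATP in Tris pH 7.5/MgCl2/EGTA/DTT/Triton buffer for one hour. ADP was quantified by Transcreener competitive fluorescence polarization against an ADP calibration curve.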

[19] = biological target: Cytochrome P450 2D6 (Homo sapiens) (UniProt P10635); experiment: qHTS Assay for Inhibitors and Substrates of Cytochrome P450 2D6 (AID 891); settings: recombinant CYP2D6, luciferin-ME EGE luminescence; series mostly up to 57.1 µM; further: potency means the concentration at half of the fitted maximal effect; nearly all actives have a fitted effect of over 60% in size
Chain of Cytochrome P450 2D6 (Homo sapiens) (P10635 whole entry, looked up): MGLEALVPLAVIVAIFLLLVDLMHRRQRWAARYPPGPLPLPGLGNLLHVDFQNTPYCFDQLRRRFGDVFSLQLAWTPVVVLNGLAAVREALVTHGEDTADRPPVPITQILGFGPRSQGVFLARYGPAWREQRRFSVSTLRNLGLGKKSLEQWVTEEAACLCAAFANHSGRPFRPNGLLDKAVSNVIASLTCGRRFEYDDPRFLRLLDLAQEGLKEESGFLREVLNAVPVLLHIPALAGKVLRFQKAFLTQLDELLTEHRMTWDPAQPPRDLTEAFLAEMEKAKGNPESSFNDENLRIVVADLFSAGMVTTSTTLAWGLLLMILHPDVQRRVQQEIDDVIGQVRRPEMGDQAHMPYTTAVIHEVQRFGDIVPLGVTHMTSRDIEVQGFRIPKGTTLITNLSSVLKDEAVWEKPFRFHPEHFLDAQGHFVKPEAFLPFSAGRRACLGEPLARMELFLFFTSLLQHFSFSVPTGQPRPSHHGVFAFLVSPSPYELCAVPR
How it was run: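 Human CYP2D6 (5 nM) with 30 uM Luciferin-ME EGE (at Km) in 100 mM KPO4, compound preincubated 10 min, then NADPH regeneration system for 60 min at room temperature. Luciferin read by luminescence; normalized to 1.43 uM quinidine.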

[20] = biological target: Cytochrome P450 2C19 (Homo sapiens) (UniProt P33261); experiment: qHTS Assay for Inhibitors and Substrates of Cytochrome P450 2C19 (AID 899); settings: recombinant CYP2C19, luciferin-H EGE luminescence; series mostly up to 57.1 µM; further: potency means the concentration at half of the fitted maximal effect; nearly all actives have a fitted effect of over 60% in size
How it was run: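 Signal comes from luciferase acting on luciferin released by CYP2C19-mediated hydroxylation of Luciferin-H EGE, 10uM (KM). Assay mix: 5nM enzyme, 50mM KPO4; 60 min at 37C with NADPH regeneration. Data normalized against 57uM ketoconazole.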

| Structure (SMILES) | Potency [1] | activity, negative = inhibition [2] | Potency [3] | Potency [4] | Potency [5] | Potency [6] | Potency [7] | Potency [8] | Potency [9] | outcome [10] | activity change, negative = inhibition [11] | Potency [12] | activity change, negative = inhibition [13] | activity change, negative = inhibition [14] | Potency [15] | Potency [16] | activation [17] | Potency [18] | Potency [19] | Potency [20] |
| --- | --- | --- | --- | --- | --- | --- | --- | --- | --- | --- | --- | --- | --- | --- | --- | --- | --- | --- | --- | --- |
| O=c1cnc2cnc(Oc3cccc(Cl)c3)nc2n1CCc1ccccc1 | > 11.4 µM | -20.1% | > 9.22 µM | > 46 µM | inactive | inactive | 2.24 µM (active) | 3.55 µM (active) | inactive | inactive | – | – | – | – | – | – | – | – | – | – |
| Cc1cnc(CNc2cc(-c3ccccc3C(F)(F)F)ncn2)cn1 | > 11.4 µM | 8.02% | > 46 µM | > 46 µM | inactive | inactive | inactive | – | inactive | inactive | 3.5% | 25.1 µM (active) | 10.7% | 49.4% [at 2.29 µM] | inactive | 6.31 µM (active) | 4.59% | inactive | – | – |
| COc1cccc(-c2nccc(NCCc3c[nH]c4ccc(OC)cc34)n2)c1 | 6.96 µM (active) | -25.8% | – | > 46 µM | inactive | – | 25.1 µM (active) | 28.2 µM (active) | inactive | inactive | – | – | -15.8% | – | – | – | – | – | – | – |
| COCCn1c(=O)c(-c2cccs2)nc2cncnc21 | > 11.4 µM | -2.25% | > 9.22 µM | > 46 µM | inactive | – | inactive | – | inactive | inactive | -17.4% | 3.16 µM (active) | 11.8% | – | – | inactive | – | inactive | – | – |
| COCCn1c(=O)c(-c2ccc(F)cc2)nc2cnc(N(C)C)nc21 | > 11.4 µM | – | > 9.22 µM | > 46 µM | – | 1.58 µM (active) | inactive | – | inactive | inactive | -1.02% | 2 µM (active) | 10.7% | – | – | – | – | inactive | – | – |
| CCNc1ncc2nc(-c3ccc(Cl)cc3)c(=O)n(C)c2n1 | – | – | > 9.22 µM | > 46 µM | inactive | inactive | inactive | inactive | inactive | inactive | 23.6% | 0.398 µM (active) | 20% | – | – | – | – | – | – | – |
| CN(C)c1ccc(-c2nc(-n3ccnc3)c3ccccc3n2)cc1 | 8.28 µM (active) | -23.3% | > 46 µM | > 46 µM | inactive | inactive | 7.94 µM (active) | 11.2 µM (active) | inactive | inactive | – | 0.316 µM (active) | – | – | 0.631 µM (active) | inactive | – | – | 7.94 µM (active) | 2.51 µM (active) |
